Results on 46 molecules are retold here after PubChem BioAssay AID2685 (National Center for Advancing Translational Sciences (NCATS), 2010).

About 2,100 (0.66%) of roughly 320,000 compounds were called active. Roughly 53% stayed inconclusive and do not appear here. The call rests on the fitted dose curve; in most records, active means well fitted inhibition curve with a large enough effect in the signal ratio, with a control signal flat (not every such curve was filed as active); inconclusive means small, poorly fitted or top-dose-only effect, or effect the other way, or a change in a side signal; inactive means flat fitted curve, though single readings scatter; the % refers to the signal ratio. For the sample, actives were picked, then their nearest neighbours and some compounds at random.
Potency means the concentration at half of the fitted maximal effect.

The assay can be described thus: qHTS Assay for Lipid Storage Modulators in Drosophila S3 Cells.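 On cell number change: cells counted by Cell Tracker Red CMTPX staining in the red channel.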 On lipid storage change, negative = inhibition: on the % scale 0 is the no-effect control and ±100 the full control effect. The settings on record: BODIPY lipid droplet fluorescence, 18-24 h, cells fed with added oleic acid; cell number change: measured here: cell count max response; series mostly up to 46.1 µM; lipid storage change, negative = inhibition: at the top concentration. In a few lines: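 Drosophila S3 cells loaded with oleic acid (400 uM, as added) and compounds at several concentrations; lipid droplets imaged by 488-nm laser-scanning cytometry, 500–530 nm intensity and object ratio to cell channel. Percent activity normalized to 20 uM Triacsin C.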
For `CCN(CC)C(=O)C1CCCN(C(=O)c2oc3ccc(C)cc3c2C)C1` (stereo not drawn), the “lipid storage change, negative = inhibition” value was 2.31% (inactive) and the cell number change amounted to 15.6%.

As to `CCOC(=O)C1Cc2ccccc2C(=O)O1` (stereo not drawn), the “lipid storage change, negative = inhibition” value was -4.22% (inactive) and the cell number change was 3.62%. For `CCN(CC)CCNC(=S)Nc1ccc(Cl)cc1`, the “lipid storage change, negative = inhibition” value is 5.37% (inactive) and the cell number change turned out to be 1.74%. As to `c1ccc(CNc2ccc(CNc3ncn[nH]3)cc2)cc1`, the “lipid storage change, negative = inhibition” value was 2.01% (inactive) and the cell number change came to 13.8%. Turning to `O=C(O)CC(NC(=O)c1ccco1)c1ccco1` (stereo not drawn), the molecule was called inactive and the cell number change turned out to be 3.18%. `COC(=O)c1ccc(OC(=O)CCN2C(=O)C3C4c5ccccc5C(c5ccccc54)C3C2=O)cc1` (stereo not drawn): the “lipid storage change, negative = inhibition” value was -0.417% (inactive) and the cell number change was -1.2%.

Take `Nc1cccc(C#Cc2ccc3c(=O)c4ccccc4oc3c2)c1`: the call was inactive and the cell number change was found to be -4.2%. Turning to `CNS(=O)(=O)c1ccc(NC(=O)c2cncc(Br)c2)cc1`, the result was inactive. Take `COc1cc(NC(=O)c2ccc3nsnc3c2)cc(OC)c1OC`: the molecule was classed as inactive and the cell number change was found to be 3.44%. In the case of `CCc1cc(C(=O)N2CCN(S(=O)(=O)c3cc(C)ccc3C)CC2)sc1C`, the Potency was 20.6 µM (active) and the cell number change was -8.23%. Consider `O=C1/C(=C/c2cccnc2)CCc2c1[nH]c1ccccc21`, for which the “lipid storage change, negative = inhibition” value was 19% (inactive) and the cell number change is -5.69%. Turning to `O=C(NCC1CCCCC1)c1cccc(S(=O)(=O)N2CCCC2)c1`, the “lipid storage change, negative = inhibition” value was 6.69% (inactive) and the cell number change is 3.1%. For the molecule `O=C(NCCN1CCN(C(=O)c2cccc([N+](=O)[O-])c2)CC1)C(=O)NCc1ccc(Cl)cc1`, the Potency is 6.51 µM (active) and the cell number change is -18.5%. Regarding `COc1ccc(CNC(=O)C2(c3ccc(Cl)cc3)CC2)cc1`, the molecule was called inactive and the cell number change stood at 15.2%. Consider `CC(=O)N/C(=C/c1ccccc1)C(=O)NCCO`, for which the “lipid storage change, negative = inhibition” value is -18.3% (inactive) and the cell number change is 7.72%. On to `COc1ccc(N2CCN(C(=O)CN3C(=O)NC(C)(C4CC4)C3=O)CC2)cc1` (stereo not drawn), for which the “lipid storage change, negative = inhibition” value is 8.91% (inactive) and the cell number change was determined as -22.3%. For `COc1ccc(Br)cc1/C=N/n1c(C)nc2ccccc2c1=O`, the Potency was 3.66 µM (active) and the cell number change was -4.17%. As to `COC(=O)Nc1c(C(=O)OC)cc(OC)c(OC)c1OC`, the Potency was 16.4 µM (active) and the cell number change is -8.23%.

For `Cc1ccc(CSCC(=O)NCc2ccco2)cc1`, the “lipid storage change, negative = inhibition” value is -0.179% (inactive) and the cell number change was 14.7%. In the same order, the values of `C[C@H](C(=O)O)c1cccc(C(=O)c2ccccc2)c1` are -15.8% (inactive) and 5.73%. As to `COc1ccccc1OCCNC(=O)c1cc(=O)[nH]c2ccccc12`, the “lipid storage change, negative = inhibition” value was 8.99% (inactive) and the cell number change stood at 13.3%. As to `O=C1CC(c2ccco2)CC(O)=C1C=Nc1cc(Cl)cc(Cl)c1` (stereo not drawn), the Potency was 25.9 µM (active) and the cell number change was 13.6%. As for `Cc1ccc(Cc2nc(-c3cccnc3)no2)cc1`, the “lipid storage change, negative = inhibition” value was 1.98% (inactive) and the cell number change stood at -9.21%. With `O=c1oc2ccc(F)cc2c2c1C1O[C@](c3ccsc3)(Cc3c1ccc1ccccc31)O2`, the cell number change was 2.65% and the lipid storage change, negative = inhibition was 17.6% [at 9.22 µM] (inactive).

As to `O=C(CN1CCCCCC1)Nc1cccc(NC(=O)CN2CCCCCC2)c1`, the “lipid storage change, negative = inhibition” value was -3.29% (inactive) and the cell number change was -11.3%. `C=C(C)C1CC=C(C)/C(=N\NC(=O)CCC(=O)Nc2ccc(C)c(C)c2)C1` (stereo not drawn): the “lipid storage change, negative = inhibition” value is -0.891% (inactive) and the cell number change was 1.45%. Regarding `CCCS(=O)(=O)N1CCC(C(=O)NCC2CCCO2)CC1` (stereo not drawn), the molecule was classed as inactive. For `COc1cc(CC(=O)OCC(=O)NC2CCCCC2C)cc(OC)c1OC` (stereo not drawn), the “lipid storage change, negative = inhibition” value is 8.4% (inactive) and the cell number change was -2.51%.

Consider `CCOC(=O)c1c(NC(=O)CSc2nnc(C)c(=O)[nH]2)sc(C)c1-c1ccc(C)cc1`, for which the call was inactive and the cell number change was 18.2%. With `O=C(NC(Nc1nc2ccc([N+](=O)[O-])cc2s1)(C(F)(F)F)C(F)(F)F)c1ccccc1Cl`, the Potency was 5.8 µM (active) and the cell number change was -26.5%. Take `O=[N+]([O-])c1ccc(N2CCCC2)nc1N1CCCC1`: the “lipid storage change, negative = inhibition” value is -1.16% (inactive) and the cell number change was found to be 16.9%. On to `CCOC(=O)N1CCC(NC(=O)c2ccc3c(c2)N(C)C(=O)/C(=C/c2cccc(OC)c2)S3)CC1`, for which the Potency is 2.91 µM (active) and the cell number change is -26%.

With `CC(=O)N/N=C(\C)CC(=O)Nc1cccc(C(F)(F)F)c1`, the “lipid storage change, negative = inhibition” value is -3.97% (inactive) and the cell number change is 5.44%. Regarding `O=C(Nc1cccc(NC(=O)c2ccco2)c1)c1ccc([N+](=O)[O-])cc1`, the call was inactive and the cell number change is 3.56%.

On to `Nc1c(Cl)cc(C2=NCCn3c2c2ccc([N+](=O)[O-])cc2[n+]3[O-])cc1Cl`, for which the result was inactive and the cell number change was found to be -13.5%. Consider `CCOC(=O)C1=C(C)N(C)C(=O)NC1c1cccc(O)c1` (stereo not drawn), for which the result was inactive.

Take `Cc1cccc([C@@H]2[C@@H]3C(=O)N(Cc4ccccc4)C(=O)[C@@H]3[C@]3(C)C(=O)N(c4cccc(Cl)c4)C(=O)N23)c1`: the “lipid storage change, negative = inhibition” value is -18.9% (inactive) and the cell number change is -9.71%. Regarding `CCN(CC)S(=O)(=O)c1cc(C(=O)n2cccn2)c(Cl)cc1Cl`, the Potency is 4.61 µM (active) and the cell number change is -0.259%. On to `O=C(CSc1nnc(Cn2c(=O)sc3ccccc32)n1-c1ccccc1)N1CCCC1`, for which the molecule was classed as inactive and the cell number change is -5.75%. In the same order, the values of `Cc1ccc(S(=O)(=O)CC(=O)Nc2ncc([N+](=O)[O-])s2)cc1` are “inactive” and -14.4%.

On to `Oc1cccc(N2Cc3ccccc3C2)c1`, for which the “lipid storage change, negative = inhibition” value is -2.83% (inactive) and the cell number change is -1.3%. Consider `COc1ccc(OC)c(NC(=O)CN(Cc2ccc(F)cc2)C2CCCCC2)c1`, for which the Potency is 0.291 µM (active) and the cell number change was 6.76%. Turning to `Cc1ccsc1C(=O)N(C)CC(=O)Nc1ccccc1Br`, the lipid storage change, negative = inhibition is 15.6% [at 0.0737 µM] (inactive). Turning to `O=C1CCN(Cc2ccccc2)CCN1CCO`, the “lipid storage change, negative = inhibition” value is -5.28% (inactive) and the cell number change was 13.2%. Turning to `CCN(CC)CC(=O)N1CCCC(N2CCN(c3cccc(C(F)(F)F)c3)CC2)C1` (stereo not drawn), the “lipid storage change, negative = inhibition” value was 12.5% (inactive) and the cell number change turned out to be 21%. Take `COc1ccc2nc(SCC(=O)NC3CCCCC3)[nH]c2c1`: the “lipid storage change, negative = inhibition” value is 7.03% (inactive) and the cell number change is 19.4%.
